Hits are enriched below; roughly 2.4% of the tested compounds scored in any of these assays.
D2 ag-1: agonists of human D2 dopamine receptor; P14416; HEK293 T-REx D2 cells, calcium flux agonist mode; activation, % at 2 µM; 340,000 tested, 0.53% active;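 active means activation over 3 SD above normal in the single-dose calcium agonist read, cut at about 30% in these data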
Target sequence (P14416 whole entry, looked up): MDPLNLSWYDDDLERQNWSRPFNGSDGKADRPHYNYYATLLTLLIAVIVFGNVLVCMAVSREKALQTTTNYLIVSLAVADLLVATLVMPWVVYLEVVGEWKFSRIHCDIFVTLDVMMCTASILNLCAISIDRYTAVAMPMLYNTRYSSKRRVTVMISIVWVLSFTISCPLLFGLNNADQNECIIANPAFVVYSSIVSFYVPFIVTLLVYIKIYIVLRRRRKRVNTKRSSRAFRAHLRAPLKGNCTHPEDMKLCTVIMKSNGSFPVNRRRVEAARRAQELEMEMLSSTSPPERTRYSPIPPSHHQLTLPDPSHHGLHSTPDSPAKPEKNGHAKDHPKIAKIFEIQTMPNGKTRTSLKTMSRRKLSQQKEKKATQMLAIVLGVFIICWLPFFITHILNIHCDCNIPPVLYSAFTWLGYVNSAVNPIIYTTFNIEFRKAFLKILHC
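Tetracycline-induced HEK293 Trex cells with D2 receptor force-coupled to calcium signaling, plated overnight at 30 C and loaded with no-wash calcium dye. Calcium flux read kinetically for 180 s after compound addition; responses flag agonists.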
D2 ag-2: activates the human D2 dopamine receptor; P14416; DiscoveRx PathHunter D2 beta-arrestin, luminescence, 90 min; 100% = 57 uM dopamine signal; activation, % (concentration not given with the values); 360,000 tested, 0.084% active; in the data active means activation above about 40%
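DiscoveRx PathHunter D2 beta-arrestin cells (2,100/well) attached overnight, then compound-stimulated 90 min at 37 C in HBSS/10 mM HEPES/0.1% Tween-20 buffer; beta-galactosidase complementation read by luminescence after 1 h at ambient temperature. Dopamine 57 uM final (EC100) as control.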
D2 PAM-1: positively modulates the human D2 dopamine receptor allosterically | 340,000 tested, 0.34% active | HEK293 T-REx D2, calcium flux, EC20 dopamine potentiation | potentiation, % at 10 µM;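 active means potentiation over 3 SD above the plate norm, cut at about 30% in these data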
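Tetracycline-induced Hek293 Trex D2 cells, force-coupled to calcium, loaded with no-wash calcium dye. Compound added with 180 s kinetic read for agonism, then EC20 dopamine and a further 180 s read for potentiation.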
D2 antag: antagonists of human D2 dopamine receptor | P14416 | HEK293 TREx D2 cells, calcium flux, dopamine EC80 | inhibition, % at 10 µM | 340,000 tested, 2% active | AID 485344; in the data active means inhibition above about 30%; inactive means below that, where a call was filed
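Antagonism is scored as inhibition of an EC80 dopamine-evoked calcium signal in a force-coupled, tetracycline-inducible HEK293 T-REx D2 line, with compound present 180 s before agonist.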
D2 PAM-2: human D2 receptor positive allosteric modulation | potentiation, % (test concentration not listed) | 360,000 tested, 0.23% active | P14416 | DiscoveRx D2 beta-arrestin cells, luminescence, 90 min; 100% = 57 uM dopamine signal; in the data active means potentiation above about 50%
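PathHunter D2 cells, attached overnight at 37 deg C, received compound in DMSO plus dopamine at EC20 (50 nM final) for 90 min at 37 deg C. Beta-arrestin recruitment was read as luminescence after 1 h with detection reagent at ambient temperature.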
Of the large screens only hits and unclear results are named; the others gave an inactive call; ! = a repeat was not active.

COc1cc(OC)c(NC(=O)CCn2cccn2)cc1Cl	none (no result: D2 ag-2, D2 antag, D2 PAM-2)
CCc1cccc(NC(=O)C2CCCN2S(=O)(=O)c2ccc3nc(-c4ccccc4)[nH]c3c2)c1 (stereo unspecified)	none (no result: D2 ag-2, D2 antag, D2 PAM-2)
N#CC1=C(SCC(=O)NC23CC4CC(CC(C4)C2)C3)NC(=O)C(C#N)C12CCCCC2 (stereo unspecified)	D2 PAM-1 94
Cc1nn(C)c(Sc2ccccc2N)c1[N+](=O)[O-]	D2 ag-2 44.5
CCCCC(=O)N1CCN(c2ccc(OC)cc2[N+](=O)[O-])CC1	D2 antag 30
COc1cc(NS(C)(=O)=O)cc(OC)c1OC	D2 antag 30
Cc1ccccc1C(=O)NC(CC(C)C)C(=O)NN1C(=O)c2ccccc2C1=O (stereo unspecified)	D2 antag 30
COc1ccc(NC(=O)N2CCN(C(=O)Nc3ccc(OC)cc3)CC2)cc1	none
CCN(CC)S(=O)(=O)c1ccc(/C=C/C(=O)N(c2ccccn2)C2CCCCC2)cc1	none
COc1ccc(CCNC(=O)c2cn(C)c3ccc(S(=O)(=O)N4CCOCC4)cc3c2=O)cc1OC	D2 antag 40
COc1ccc(CCN(C)CC(O)COc2ccc(C(C)=O)cc2OC)cc1OC (stereo unspecified)	D2 antag 36
CC1CCN(CCCNC(=O)c2n[nH]c(=O)c3ccccc23)CC1	D2 antag 41
COc1ccc(NC(=O)/C(=C\c2ccc(OS(=O)(=O)c3ccc(C)cc3)cc2)NC(=O)c2ccccc2)cc1	D2 PAM-1 40
NS(=O)(=O)c1ccc(NC(=S)Nc2ccn(Cc3cccc4ccccc34)n2)cc1	D2 antag 42
C[C@H](NC(=O)c1nc[nH]c1C(=O)N[C@@H](C)c1ccccc1)c1ccccc1	none
OCC[C@@H]1C[C@@H](O)[C@H](O)[C@]2(OCCCc3ccccc32)O1	none
CN(C)S(=O)(=O)c1ccc(Cl)c(NC(=O)CN2CCCC2)c1	D2 antag 35.9
CC(C)Oc1ccc(S(=O)(=O)N2CCOCC2)cc1NC(=O)Cc1c(F)cccc1Cl	D2 antag 31
O=C(COC(=O)c1ccc([N+](=O)[O-])o1)c1ccccc1	D2 PAM-2 65
O=C(NCCS(=O)(=O)N1CCN(c2cccc(Cl)c2)CC1)C1CCCC1	none
COc1cccc(-n2c([S-])c(C(=O)Nc3ccc(C(F)(F)F)cc3)[n+]3ccccc23)c1	D2 antag 35 (no result: D2 ag-2, D2 PAM-2)
O=C(CSc1nc(O)c(Cc2ccccc2)c(=O)[nH]1)Nc1ccccc1	none
Cc1ccc(C2CC(c3ccc(Br)cc3)=NN2C(=O)CSC2=NN3CCCC(=O)N=C3S2)cc1 (stereo unspecified)	D2 PAM-1 33
CC(=O)c1c(C)nc2nc(-c3ccccc3)nn2c1C	none (no result: D2 ag-2, D2 antag, D2 PAM-2)
CC(C)Oc1ccc(CNC(=O)Cn2ncn3nc(-c4cccs4)cc3c2=O)cc1	none (no result: D2 ag-2, D2 antag, D2 PAM-2)
CC1(C)CC(N(Cc2ccco2)C(=O)Cc2ccccc2)CCO1 (stereo unspecified)	none
Cc1cc2c(cc1NS(=O)(=O)c1cccc(C#N)c1)n(C)c(=O)c(=O)n2C	none (no result: D2 ag-1, D2 ag-2, D2 antag, D2 PAM-2)
Cc1ccc(CCNC(=O)C2CC(=O)N(C3CCCCC3)C2)cc1 (stereo unspecified)	none
Cc1cccc(N2CCN(C(=O)C3CCCN(S(=O)(=O)c4cccc5nsnc45)C3)CC2)c1C (stereo unspecified)	none (no result: D2 ag-2, D2 antag, D2 PAM-2)
Cc1ccc(C(=O)Nc2sc3c(c2C(=O)O)CCCCC3)o1	D2 antag 32
O=c1c(O)c(-c2cccs2)oc2ccccc12	D2 ag-1 42
CCOC(=O)c1noc2nc(C)n(CC(=O)Nc3cccc(OC)c3)c(=O)c12	none (no result: D2 ag-2, D2 PAM-1, D2 antag, D2 PAM-2)
O=C(O)c1nn(CCOc2ccccc2F)c(=O)c2ccccc12	D2 PAM-1 33
Cc1c(Cl)c([N+](=O)[O-])nn1CC(=O)NC1CCCCC1	none
Cc1c(NS(=O)(=O)c2ccccc2)cc(Cl)c(O)c1C	D2 ag-2 inconclusive, D2 PAM-2 62 (no result: D2 PAM-1)
Cc1cc(C)c(O)c(-c2cc(C(=O)Nc3ccc(S(=O)(=O)N4CCOCC4)cc3)[nH]n2)c1	D2 PAM-1 36
COc1cc(/C=C/C(=O)OCC(=O)Nc2ccc(C)cc2[N+](=O)[O-])ccc1O	none
Cc1cc(Br)ccc1NC(=O)C1(S(=O)(=O)c2ccc(Cl)cc2)CC1	none (no result: D2 ag-2, D2 PAM-1, D2 antag, D2 PAM-2)
Cc1cc2c(cc3c(SCc4ccccc4Cl)nnc(C)n32)o1	none (no result: D2 ag-2, D2 antag, D2 PAM-2)
CCOC(=O)N1CCN(C(=O)CSc2nnc(COc3ccccc3)o2)CC1	none
O=C(c1ccc2nc[nH]c2c1)N1CCc2ccccc2C1	D2 antag 35.1
O=C(OCc1ccco1)c1ccc2c(c1)N(Cc1cccc(F)c1)C(=O)c1ccccc1S2	none (no result: D2 ag-2, D2 antag, D2 PAM-2)
CCC(C)NC(=O)c1ccc(NC(=O)C2=C(C)OCCS2)cc1 (stereo unspecified)	D2 antag 44
CCCN1CCC(Oc2cccc(C(=O)NCCc3ccccc3)c2)CC1	D2 PAM-1 31
Cc1cc2cc(CCNS(=O)(=O)c3ccc(Br)cc3)c(=O)[nH]c2cc1C	none (no result: D2 ag-2, D2 antag, D2 PAM-2)
C/C(CC(=O)Nc1ccc2c(c1)OCCO2)=N\NC(=O)C(=O)Nc1ccccc1C	D2 antag 32
CCN1C(=O)CC(Sc2ccccc2C(=O)O)C1=O (stereo unspecified)	none
CCCCc1nc(NCCO)c(C#N)c2c1CCCC2	D2 antag 48.2
CC1CCN(CC[C@H]2CCCN2S(=O)(=O)c2cccc(O)c2)CC1	D2 antag 34.3
COCCCNC(=O)c1cn(Cc2c(F)cccc2Cl)nn1	D2 antag 32
CC(C)Oc1ccc(S(=O)(=O)N2CCCCC2)cc1NC(=O)CN1CCCC1c1cccs1 (stereo unspecified)	D2 antag 33
COC(=O)c1ccc(NC(=O)CSCc2ccccc2C)cc1	D2 antag 34.6
COc1cccc(C(=O)Nc2cccc(OCC(=O)O)c2)c1	D2 antag 33.7
CC(C)N1CCc2c(sc(NC(=O)CCS(=O)(=O)c3ccccc3)c2C#N)C1	D2 antag 34
Cc1cc(C)c(NC(=O)C2CCN(c3nnc(C)c4c(C)n(-c5ccccc5)nc34)CC2)c(C)c1	none (no result: D2 ag-2, D2 antag, D2 PAM-2)
Cc1ccc(Cc2cnc(NC(=O)c3ccc4c(c3)CC(c3ccccc3)OC4=O)s2)cc1 (stereo unspecified)	none (no result: D2 ag-2, D2 antag, D2 PAM-2)
O=C(C1CCN(S(=O)(=O)c2ccccc2)CC1)N1CCc2ccccc21	D2 ag-1 97.6
Cc1nn(Cc2ccc([N+](=O)[O-])cc2)c(=O)n1-c1cccc(Cl)c1	D2 antag 32.5

Assay outcomes as filed in PubChem.
